Reference: publication PMC5540273 (PLoS ONE, 2017)

Key:
Conditions in all cases: concentration: 1 μM, replicates: in singlicate; n = 1
PRKD3 = system: PRKD3
PRKG1 = system: PRKG1
PRKG2 = system: PRKG2
PRKR = system: T1, PRKR
T1 construct: gene EIF2AK2

PRKX = system: PRKX
PRP4 = system: PRP4
PYK2 = system: T2, PYK2
T2 construct: gene PTK2B

QSK = system: QSK
RAF1 = system: RAF1
RET = system: RET
RIOK1 = system: RIOK1
RIOK2 = system: RIOK2
RIOK3 = system: RIOK3
RIPK1 = system: RIPK1
RIPK2 = system: RIPK2
RIPK4 = system: RIPK4
RIPK5 = system: RIPK5
ROCK1 = system: ROCK1
ROCK2 = system: ROCK2
ROS1 = system: ROS1
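Also: KINOMEscan kinase panel screen.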

Structure (SMILES) | %Inh (PRKD3) | %Inh (PRKG1) | %Inh (PRKG2) | %Inh (PRKR) | %Inh (PRKX) | %Inh (PRP4) | %Inh (PYK2) | %Inh (QSK) | %Inh (RAF1) | %Inh (RET) | %Inh (RIOK1) | %Inh (RIOK2) | %Inh (RIOK3) | %Inh (RIPK1) | %Inh (RIPK2) | %Inh (RIPK4) | %Inh (RIPK5) | %Inh (ROCK1) | %Inh (ROCK2) | %Inh (ROS1)
NCCCC(NC(=O)c1cc(Br)c(-c2ccnc3[nH]ccc23)s1)c1ccccc1.O=C(O)C(F)(F)F.O=C(O)C(F)(F)F (stereo not drawn) [GSK1287544] | 53% | 97.8% | 98% | 0% | 92.5% | 0% | 0% | 0% | 0% | 54% | 91.8% | 66% | 76% | 53% | 0% | 6% | 1% | 99.4% | 92.8% | 10%
CCc1ccc(-c2ccc3c(c2)-c2c(cnn2C)S(=O)(=O)N3C)cc1 | 0% | 0% | 0% | 6% | 16% | 10% | 0% | 0% | 19% | 5% | 0% | 12% | 0% | 0% | 0% | 9% | 26% | 0% | 0% | 3%
O=C(Nc1n[nH]c2cc(-c3ccoc3)ccc12)C1CC1 [SB-738481] | 0% | 0% | 14% | 0% | 0% | 0% | 9% | 11% | 0% | 0% | 68% | 5% | 0% | 28% | 0% | 17% | 3% | 0% | 0% | 9%
CN(C)S(=O)(=O)c1cc(-c2ccc3nccc(-c4cccc(S(N)(=O)=O)c4)c3c2)cnc1N [GSK1669921] | 100% | 34% | 76% | 0% | 27% | 0% | 6% | 7% | 9% | 58% | 36% | 23% | 21% | 4% | 8% | 9% | 26% | 0% | 0% | 0%
O=C(Nc1cccc(Oc2ccc3nc(NC(=O)C4CC4)cn3n2)c1)c1ccccc1C(F)(F)F | 0% | 0% | 0% | 8% | 5% | 5% | 6% | 0% | 76% | 99.9% | 64% | 0% | 76% | 15% | 11% | 0% | 0% | 0% | 0% | 0%
Nc1ncnc2c1nc(-c1ccccc1)n2-c1ccccc1 [SKF-97293] | 22% | 7% | 0% | 27% | 3% | 15% | 8% | 26% | 0% | 17% | 0% | 1% | 6% | 3% | 7% | 27% | 36% | 56% | 43% | 15%
O=C(O)C(F)(F)F.O=C(O)C(F)(F)F.O=c1[nH]ccc2nc(N[C@@H]3CCCNC3)nc(Nc3ccc(S(=O)(=O)N4CCOCC4)cc3)c12 [GSK2177277] | 100% | 66% | 96.5% | 86% | 94.6% | 92.9% | 98.9% | 85% | 0% | 99.9% | 100% | 65% | 82% | 0% | 0% | 95.9% | 98.3% | 99.6% | 92.8% | 71%
Cn1cc(-c2ccc3c(c2)CCN3C(=O)Cc2cccc(F)c2)c2c(N)ncnc21 [GSK2603358] | 2% | 0% | 4% | 1% | 14% | 44% | 0% | 8% | 9% | 47% | 7% | 0% | 0% | 99.7% | 34% | 5% | 62% | 9% | 64% | 21%
COc1cc(Nc2ncc3c(C)nc(-c4cc5ccccc5[nH]4)n3n2)cc(OC)c1OC [GW869516] | 0% | 0% | 0% | 35% | 0% | 0% | 36% | 0% | 18% | 45% | 35% | 0% | 23% | 26% | 6% | 0% | 0% | 0% | 0% | 0%
